Source: PubChem BioAssay (NCATS)
Records with an inconclusive call do not appear. Calls of active or inactive are those of the source. Calls follow the shape of the dose curve; as a rule, active = well fitted curve in the direction sought with a large enough effect; inconclusive = small, poorly fitted or top-dose-only effect, or another doubt; inactive = no such curve, though single readings can be large; an effect the other way counts as inactive or inconclusive.

How the values were obtained:
[1] = Primary qHTS for inhibitors of nuclear receptor binding SET domain protein 2 (NSD2) in an isogenic RCH-ACV NSD2 p.E1099K mutant (9B) (AID 1645876); also: nearly all actives have a fitted effect of over 70% in size
[2] = Primary qHTS for inhibitors of nuclear receptor binding SET domain protein 2 (NSD2) in an RCH-ACV wild type WT cells (2C) (AID 1645877); also: nearly all actives have a fitted effect of over 70% in size
[3] = molecular target: Glutathione peroxidase 1 (Homo sapiens) (UniProt P07203); experiment: Primary qHTS Assay for Inhibitors of Recombinant Selenoprotein Glutathione Peroxidase 1 (GPX1) (AID 1845191); also: nearly all actives have a fitted effect of over 65% in size
Glutathione peroxidase 1 (Homo sapiens), sequence (P07203 whole entry, looked up): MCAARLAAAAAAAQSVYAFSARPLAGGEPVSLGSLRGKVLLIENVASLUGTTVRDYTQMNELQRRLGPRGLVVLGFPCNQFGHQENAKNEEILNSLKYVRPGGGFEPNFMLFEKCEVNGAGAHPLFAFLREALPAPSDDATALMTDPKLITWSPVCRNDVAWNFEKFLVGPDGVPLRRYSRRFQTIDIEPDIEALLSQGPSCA
How it was run: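 GPX1 10 nM, GR 100 nM, GSH 1 mM, NADPH 0.5 mM, CHP 0.5 mM (final). 30-min cpd preincubation, RT. Ex340/Em450 read t=0, t=15 min.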

[4] = molecular target: Phospholipid hydroperoxide glutathione peroxidase GPX4 (Homo sapiens) (UniProt P36969); experiment: Primary qHTS Assay for Inhibitors of Recombinant Selenoprotein Glutathione Peroxidase 4 (GPX4) (AID 1845192); also: % is scaled to controls: 0 for no effect and ±100 for the full control effect; nearly all actives have a fitted effect of over 65% in size
Phospholipid hydroperoxide glutathione peroxidase GPX4 (Homo sapiens), sequence (P36969 whole entry, looked up): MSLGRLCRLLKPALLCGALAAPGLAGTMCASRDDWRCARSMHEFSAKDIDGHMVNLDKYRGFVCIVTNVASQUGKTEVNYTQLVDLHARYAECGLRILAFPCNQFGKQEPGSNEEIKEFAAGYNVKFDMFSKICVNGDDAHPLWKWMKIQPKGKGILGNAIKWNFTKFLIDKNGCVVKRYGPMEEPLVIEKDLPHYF
How it was run: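 qHTS, GR-coupled: GPX4 200 nM + cpd 30 min RT → GSH 1 mM, NADPH 0.5 mM, GR 100 nM → CHP 0.5 mM start; fluor 340/450 at t0 and t15 min; no-enzyme wells as control.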

[5] = molecular target: Luciferin 4-monooxygenase (Photinus pyralis) (UniProt P08659); experiment: Primary firefly luciferase (FLuc) qHTS assay for identification of artifact compounds. (AID 1845220); settings: outcome: dose series up to 54.1 µM unless noted; also: nearly all actives have a fitted effect of over 60% in size
How it was run: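 qHTS, 15 min compound preincubation with substrate (10 uM luciferin, 10 uM ATP) at RT, then 10 nM FLuc; 5 min; luminescence; % inhibition vs no-enzyme/DMSO controls, 4-parameter Hill fit.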

[6] = Primary fluorescence-based thiol-reactive (MSTI) qHTS assay for identification of artifact compounds. (AID 1845221);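 also: thiol-reactive compounds lower the probe fluorescence signal; nearly all actives have a fitted effect of over 65% in size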
How it was run: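 In PBS pH 7.4 with 2% DMSO, each compound met 4 uM MSTI for one hour at ambient temperature, shielded from light, before fluorescence detection.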

[7] = system: Nanoluciferase (engineered Oplophorus gracilirostris luciferase); experiment: Primary Nanoluciferase (NLuc) qHTS assay for identification of artifact compounds. (AID 1845222); also: potency is read from the fitted curve at half-maximal effect
How it was run: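 Luminescence read-out of secreted NLuc in S16 cell conditioned medium (1:55); compounds tested with 15 min RT preincubation, then Nano-Glo substrate 1:100, 5 min. % inhibition vs no-enzyme and DMSO controls, 4-parameter Hill fit.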

[8] = system: CRL-7250; experiment: Cytotoxic Profiling of Annotated Libraries Using Quantitative High-Throughput Screening (AID 1296008); settings: Five cell lines viability, CellTiter-Glo ATP luminescence, 48-72 h; max response: active compounds read low; also: nearly all actives have a fitted effect of over 60% in size; as to max response: % is scaled to controls: 0 for no effect and ±100 for the full control effect
How it was run: (§1)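 Compounds were pin-transferred onto cells and incubated 48 or 72 hr at 37 degree Celsius, 95% humidity. CellTiter-Glo was added, plates sat 10 min at room temperature, then ATP-coupled luminescence was imaged as the viability read-out.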

[9] = system: HEK293; experiment: as above; settings: Five cell lines viability, CellTiter-Glo ATP luminescence, 48-72 h; max response: active compounds read low
How it was run: as §1

[10] = system: HaCat; experiment: as above; settings: Five cell lines viability, CellTiter-Glo ATP luminescence, 48-72 h; max response: active compounds read low
How it was run: as §1

[11] = system: KB-3-1; experiment: as above; settings: Five cell lines viability, CellTiter-Glo ATP luminescence, 48-72 h; max response: active compounds read low
How it was run: as §1

[12] = system: NIH3T3; experiment: as above; settings: Five cell lines viability, CellTiter-Glo ATP luminescence, 48-72 h; max response: active compounds read low
How it was run: as §1

[13] = system: C33A; experiment: Primary qHTS to identify gynecologic anti-cancer compounds using libraries of approved drugs and bioactive compounds (AID 1345084); settings: Gynecologic cancer cell panel viability, ATPlite luminescence, 48 h; series mostly up to 57.5 µM; also: % is scaled to controls: 0 for no effect and ±100 for the full control effect; nearly all actives have a fitted effect of over 55% in size
How it was run: (§2)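 Five-concentration response, 48 h; readout is ATP-driven luciferase luminescence.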

[14] = system: CASKI; experiment: as above; settings: Gynecologic cancer cell panel viability, ATPlite luminescence, 48 h; series mostly up to 57.5 µM
How it was run: as §2

[15] = system: Es-2; experiment: as above; settings: Gynecologic cancer cell panel viability, ATPlite luminescence, 48 h; series mostly up to 57.5 µM
How it was run: as §2

[16] = system: Hek293T; experiment: as above; settings: Gynecologic cancer cell panel viability, ATPlite luminescence, 48 h, control line for the selectivity index; series mostly up to 57.5 µM
How it was run: as §2

[17] = system: OV90; experiment: as above; settings: Gynecologic cancer cell panel viability, ATPlite luminescence, 48 h; series mostly up to 57.5 µM
How it was run: as §2

[18] = system: PA-1; experiment: as above; settings: Gynecologic cancer cell panel viability, ATPlite luminescence, 48 h; series mostly up to 57.5 µM
How it was run: as §2

[19] = system: Tov-21-G; experiment: as above; settings: Gynecologic cancer cell panel viability, ATPlite luminescence, 48 h; series mostly up to 57.5 µM
How it was run: as §2

[20] = system: Tov112D; experiment: as above; settings: Gynecologic cancer cell panel viability, ATPlite luminescence, 48 h; series mostly up to 57.5 µM
How it was run: as §2

CN1CCc2cc3c(cc2C1C1OC(=O)c2c1ccc1c2OCO1)OCO3 (stereo unspecified)
inactive: Potency [1] | Potency [2] | Potency [3] | Potency [4] | outcome [5] | Potency [6] | Potency [7] | max response [8] -4.88% | max response [9] 1.39% | max response [10] -1.45% | max response [11] -4.22% | max response [12] 0.735% | Potency [13] | Potency [14] | Potency [15] | Potency [16] | Potency [17] | Potency [18] | Potency [19] | Potency [20]

CN1CCc2cc3c(cc2[C@H]1[C@@H]1OC(=O)c2c1ccc1c2OCO1)OCO3
inactive: Potency [1] | Potency [2] | Potency [3] | outcome [5] | Potency [6] | Potency [7] | max response [8] -0.453% | max response [9] -2.62% | outcome [10] | outcome [11] | max response [12] -16.9% | Potency [13] | Potency [14] | Potency [15] | Potency [16] | Potency [17] | Potency [18] | Potency [19] | Potency [20]

O=C1N[C@@H](Cc2ccccc2)CN2CCCC[C@@H]12
inactive: Potency [1] | Potency [2] | Potency [3] | Potency [4] | outcome [5] | Potency [6] | Potency [7] | max response [8] -11.6% | max response [9] -0.0326% | outcome [10] | max response [11] 1.17% | max response [12] 1.01% | Potency [13] | Potency [14] | Potency [15] | Potency [16] | Potency [17] | Potency [18] | Potency [19] | Potency [20]

COc1ccsc1CNCC[C@@]1(c2ccccn2)CCOC2(CCCC2)C1
inactive: Potency [1] | Potency [2] | Potency [3] | Potency [4] | outcome [5] | Potency [6] | Potency [7] | max response [8] -5.82% | max response [9] -0.102% | max response [10] -8.27% | max response [11] 9.07% | max response [12] -1.76% | Potency [13] | Potency [14] | Potency [15] | Potency [16] | Potency [17] | Potency [18] | Potency [19] | Potency [20]

CC[C@H]1C2CC3[C@@H]4N(C)c5ccccc5[C@]45C[C@@H]([C@H]2[C@H]5O)N3[C@H]1O
inactive: Potency [1] | Potency [2] | Potency [3] | Potency [4] | outcome [5] | Potency [7] | max response [8] 3.45% | max response [9] 3.06% | outcome [10] | max response [11] 2.51% | max response [12] 4.15% | Potency [13] | Potency [14] | Potency [15] | Potency [16] | Potency [17] | Potency [18] | Potency [19] | Potency [20]

C/C=C1/CN2CC[C@]34C(=Nc5ccc(OC)cc53)C2C[C@@H]1C4(CO)C(=O)OC (stereo partly specified)
inactive: Potency [1] | Potency [2] | Potency [3] | Potency [4] | outcome [5] | Potency [6] | Potency [7] | max response [8] 0.729% | max response [9] 4.62% | outcome [10] | max response [11] 0.853% | max response [12] 4.25% | Potency [13] | Potency [14] | Potency [15] | Potency [16] | Potency [17] | Potency [18] | Potency [19] | Potency [20]

c1cncc(OC[C@@H]2CCN2)c1
inactive: Potency [1] | Potency [2] | Potency [3] | Potency [4] | Potency [6] | Potency [7] | max response [8] 0.617% | max response [9] 1.76% | max response [10] 0.624% | max response [11] -3.57% | max response [12] -2.03% | Potency [13] | Potency [14] | Potency [15] | Potency [16] | Potency [17] | Potency [18] | Potency [19] | Potency [20]

Cc1c(Cl)c(OCC(=O)N2CCN(C)CC2)nc2sc(C(=O)NC3CC3)c(N)c12
inactive: Potency [1] | Potency [2] | Potency [3] | Potency [4] | Potency [6] | Potency [7] | max response [8] -0.463% | max response [9] -7.33% | max response [10] -0.624% | outcome [11] | max response [12] 0.637% | Potency [13] | Potency [14] | Potency [15] | Potency [16] | Potency [17] | Potency [18] | Potency [19] | Potency [20]

COC(=O)[C@]12CCCC(C)(C)C1CCc1cc(C(C)C)c(O)c(O)c12 (stereo partly specified)
inactive: Potency [1] | Potency [3] | Potency [4] | outcome [5] | max response [8] -0.302% | max response [9] 3.53% | outcome [10] | max response [11] -12.9% | max response [12] 2.35% | Potency [13] | Potency [14] | Potency [15] | Potency [16] | Potency [17] | Potency [18] | Potency [19] | Potency [20]
active: Potency [7] 18.6 µM

Oc1ccc2c3c1O[C@H]1c4[nH]c5c(N=C=S)cccc5c4C[C@@]4(O)[C@@H](C2)N(CC2CC2)CC[C@]314
inactive: Potency [3] | Potency [4] | outcome [5] | Potency [6] | Potency [7] | max response [8] 1.1% | max response [9] -0.6% | outcome [10] | max response [11] -18.9% | max response [12] -11% | Potency [13] | Potency [14] | Potency [15] | Potency [16] | Potency [17] | Potency [18] | Potency [19] | Potency [20]

CC(=O)O[C@H]1CN2CCC1CC2
inactive: Potency [1] | Potency [2] | Potency [3] | Potency [4] | Potency [6] | Potency [7] | max response [8] -2.3% | max response [9] -3.42% | max response [10] 1.98% | outcome [11] | max response [12] 1.29% | Potency [13] | Potency [14] | Potency [15] | Potency [16] | Potency [17] | Potency [18] | Potency [19] | Potency [20]
